# Measurements taken from PubChem BioAssay (NCI).
# Values joined by “and” are separate entries in the source; they are usually repeats but may differ in a detail not shown here. Equal entries are not always repeated. The panel holds about 83,000 compounds, 20% with a hit somewhere; the sample as a whole holds those more often.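 Cells were grown in 96-well plates and exposed to the test compound at a single concentration for 48 hours; results are reported as percent growth, with values below 10 considered active.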 Active and inactive are the calls of the source.
# Tested on: HCT-15 colon
# Assay: NCI-60 one-dose screen, 48 h (100 = growth as untreated, 0 = no growth, -100 = all killed)
# Conditions: 10 µM
# Description: Growth inhibition of the HCT-15 human tumor cell line is measured as a screen for anti-cancer activity. Cells are grown in 96 well plates and exposed to the test compound for 48 hours. Compounds are tested at a single concentration, which is 10^-5 M for most compounds. The reported endpoint is percent growth (GI% or GIPRCNT), where numbers from 0 - 100% represent growth inhibition, and numbers from -100% - 0 represent cell death. For example, a value of 40 represents 60% growth inhibition. A value of 0 means no net growth occurred over the course of the experiment. A value of -40 indicates 40% of cells at the beginning of the experiment died by the end of the experiment. A value of -100 means all cells are dead at the end of the experiment.
# NCI-60 Human Tumor Cell Lines Screen was performed using the standard one-dose NCI protocol, which is described in more detail at https://dtp.cancer.gov/discovery_development/nci-60/default.htm.
# Compounds with GIPRCNT values below 10 were considered active. Activity score was based on GIPRCNT using the following formula: […]
# Score is 0 for GIPRCNT values of 100 or above, 50 for GIPRCNT values of 0, and 100 for GIPRCNT values of -100.
row,Compound,growth
1,Cc1cc(C)c(C[N+](C)(C)C)c(C)c1C,7.64% (active)
2,Oc1c(I)cc(I)cc1I,108% (inactive)
3,COC1CC2C=C(C)/C=C/C=C/C(=O)NC(c3ccccc3)C/C=C/CCC(O)CC(=O)C2=C1O (stereo not given),-85.2% (active)
4,C=NCC#N,94.2% (inactive) and 107% (inactive)
5,COc1ccc(/C=C\[N+](=O)[O-])cc1OC,53.9% (inactive) and 17.4% (inactive)
6,O=S(=O)(F)c1ccc(Cl)cc1,98% (inactive)
7,O=[N+]([O-])c1ccc(N2CCOCC2)c2c1no[n+]2[O-],-19.3% (active)
8,CC1CCC2(OC1)OC1C(O)C3C4CCC5CC(OC6OC(CO)C(OC7OC(CO)C(O)C(OC8OCC(O)C(O)C8O)C7OC7OC(CO)C(O)C(OC8OC(CO)C(O)C(O)C8O)C7O)C(O)C6O)C(O)CC5(C)C4CCC3(C)C1C2C (stereo not given),37.3% (inactive)
9,O=[N+]([O-])/C=C/c1ccc(Cl)cc1[N+](=O)[O-],-37.1% (active)
10,COc1cc2c(c(OC)c1OC)-c1ccc(O)c(=O)cc1[C@@H](NC(C)=O)CC2,38.3% (inactive)
11,NC(Cc1ccccc1)c1ccccc1 (stereo not given),110% (inactive) and 97.8% (inactive)
12,COS(=O)(=O)c1ccccc1,108% (inactive)
13,[Cl][Hg][c]1ccc(Cl)s1,-59.5% (active)
14,COc1cc([N+](=O)[O-])c2ncccc2c1[N+](=O)[O-],68.9% (inactive)
15,Oc1c(Cl)cc(Cl)c2ccccc12.[Cu+2],99.5% (inactive)
16,COc1ccc2c(ccc3oc([N+](=O)[O-])cc32)c1,5.1% (active)
17,CC(=O)[O][Hg][c]1c(C)c(C)cc(C)c1C,-39.6% (active)
18,COc1cc([C@@H]2c3cc4c(c(O)c3C[C@H]3COC(=O)[C@@H]32)OCO4)cc(OC)c1OC,10.2% (inactive)
19,O=[N+]([O-])/C=C\c1ccc2c(c1)OCO2,78.4% (inactive)
20,CN(C)CC1(N)C(=O)NC(=O)NC1=O,102% (inactive)

row,Compound,growth
1,CS(=N)(=O)CCC(N)C(=O)O (stereo not given),99.9% (inactive)
2,O=C(CBr)Nc1ccccc1,55.6% (inactive)
3,N#CCc1ccccc1,102% (inactive)
4,CN(CCCl)c1ccc(/C=C/C2=[N+](C)c3ccccc3C2(C)C)cc1,101% (inactive)
5,CCOP(=O)(OCC)C(O)c1ccccc1Cl (stereo not given),88.8% (inactive)
6,S=C=NCCc1ccccc1,51.7% (inactive)
7,[Cl][Sn]([c]1ccccc1)([c]1ccccc1)[c]1ccccc1,-87% (active)
8,O=C1C(=O)c2ccccc2-c2ccccc21,-69.5% (active)
9,COc1cc(/C=C/[N+](=O)[O-])cc(Br)c1OC,7.99% (active)
10,CC(C)c1cc([N+](=O)[O-])cc([N+](=O)[O-])c1O,108% (inactive)
11,Cc1ccc(NC(=O)CBr)cc1,96.6% (inactive)
12,C[C@@H]1C[C@@H]([C@H](O)CC2CC(=O)NC(=O)C2)C(=O)[C@@H](C)C1,8.36% (active)
13,O=C1C=Cc2ccccc2C1=O,46.9% (inactive)
14,COc1cc(/C=C\[N+](=O)[O-])ccc1O,-12% (active) and 75.9% (inactive)
15,CC(Cc1ccc2c(c1)OCO2)NN (stereo not given),102% (inactive)
16,O=[N+]([O-])c1cc[n+]([O-])c2ccccc12,-23.1% (active)
17,COC12C(COC(N)=O)C3=C(C(=O)C(C)=C(N)C3=O)N1CC1C2N1C (stereo not given),33.2% (inactive)
18,C#CC1(O)CCC(C(C)(C)C)CC1 (stereo not given),91.6% (inactive)
19,C/C(=C\c1ccc(Cl)c(Cl)c1)[N+](=O)[O-],-66.8% (active) and 101% (inactive)
20,COc1cc(/C=C(/C)[N+](=O)[O-])ccc1O,-48.3% (active) and 1.2% (active)
